According to the supplement of paper PMC6555819:

Key:
Assay in all cases: PBM binding z-score (relative to random genomic background probes); higher = stronger binding; sequences stand for … in GC…GCGATTGACAGCGTAGAATGAAGG
[1] = tested on: FXR:RXRa (NR concentration 270 nM, RXRa partner concentration 90 nM)
Procedure, shortened: (§1)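 Binding z-scores take random background probes as their reference. They come from custom Agilent 4×180K protein-binding microarrays incubated 1 h with ligand-free nuclear receptor dimers, with antibodies against each partner (one per run) detecting binding. Scanned fluorescence was regression-normalized.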

[2] = tested on: LXRa:RXRa (NR concentration 270 nM, RXRa partner concentration 90 nM)
Procedure, shortened: as §1

[3] = tested on: LXRa homodimer (NR concentration 270 nM)
Procedure, shortened: as §1

[4] = tested on: LXRb:RXRa (NR concentration 270 nM, RXRa partner concentration 90 nM)
Procedure, shortened: as §1

[5] = tested on: LXRb homodimer (NR concentration 270 nM)
Procedure, shortened: as §1

[6] = tested on: PPARa:RXRa (NR concentration 270 nM, RXRa partner concentration 90 nM)
Procedure, shortened: as §1

[7] = tested on: PPARg:RXRa (NR concentration 180 nM, RXRa partner concentration 90 nM)
Procedure, shortened: as §1

[8] = tested on: PPARg:RXRa 270nM:90nM, anti-RXR (NR concentration 270 nM, RXRa partner concentration 90 nM)
Procedure, shortened: as §1

[9] = tested on: PPARg:RXRa 30nM:10nM, anti-RXR (NR concentration 30 nM, RXRa partner concentration 10 nM)
Procedure, shortened: as §1

[10] = tested on: PPARg:RXRa 90nM:30nM, anti-RXR (NR concentration 90 nM, RXRa partner concentration 30 nM)
Procedure, shortened: as §1

[11] = tested on: PPARg:RXRa DBDmut IVT, anti-RXR (DBD mutation: RXRa K156A/R161A, NR concentration 270 nM, RXRa partner concentration 90 nM)
Procedure, shortened: as §1

[12] = tested on: PPARg:RXRa IVT, anti-PPARg (NR concentration 270 nM, RXRa partner concentration 90 nM)
Procedure, shortened: as §1

[13] = tested on: PPARg DBDmut:RXRa IVT, anti-PPARg (DBD mutation: PPARg1 K132A/R137A, NR concentration 270 nM, RXRa partner concentration 90 nM)
Procedure, shortened: as §1

[14] = tested on: PPARg DBDmut IVT, anti-PPARg (DBD mutation: PPARg1 K132A/R137A, NR concentration 270 nM)
Procedure, shortened: as §1

[15] = tested on: PPARg homodimer (NR concentration 180 nM)
Procedure, shortened: as §1

[16] = tested on: PXR:RXRa (NR concentration 270 nM, RXRa partner concentration 90 nM)
Procedure, shortened: as §1

[17] = tested on: PXR homodimer (NR concentration 270 nM)
Procedure, shortened: as §1

[18] = tested on: RARa:RXR (NR concentration 270 nM, RXRa partner concentration 90 nM)
Procedure, shortened: as §1

[19] = tested on: RARa homodimer (NR concentration 270 nM)
Procedure, shortened: as §1

[20] = tested on: RARb:RXRa (NR concentration 270 nM, RXRa partner concentration 90 nM)
Procedure, shortened: as §1

Sequence	PBM binding z-score [1]	PBM binding z-score [2]	PBM binding z-score [3]	PBM binding z-score [4]	PBM binding z-score [5]	PBM binding z-score [6]	PBM binding z-score [7]	PBM binding z-score [8]	PBM binding z-score [9]	PBM binding z-score [10]	PBM binding z-score [11]	PBM binding z-score [12]	PBM binding z-score [13]	PBM binding z-score [14]	PBM binding z-score [15]	PBM binding z-score [16]	PBM binding z-score [17]	PBM binding z-score [18]	PBM binding z-score [19]	PBM binding z-score [20]
ATATGTAGGTTACATCCGGCTCATTCAGGCTATG	0.486	2.28	0.223	1.13	0.756	3.04	4.81	3.99	1.57	3.14	7.66	6.94	2.85	2.21	0.844	0.18	0.0469	0.506	0.258	1.07
GCGACTGGGGCATCAGCAGGTCACCATAACTTAA	0.886	1.37	0.749	2.27	-0.977	2.79	2.16	2.13	0.0296	1.03	4	4.06	-0.0316	-0.625	2.67	2.2	0.0166	3.04	0.0286	2.53
ATCTCTAGGTAACGAAGTTCAGTGAATGCCGAAC	0.145	0.276	0.427	0.411	0.414	0.915	0.812	1.02	0.0863	0.766	3.22	2.82	0.456	0.901	0.161	1.14	0.916	0.507	0.64	1.14
CCGAGTAGGTTTTGGGGCATTCAGGCAACGGTGA	0.199	0.0127	-0.127	0.177	-0.134	0.31	-0.0212	0.955	-0.147	0.58	0.795	0.696	-0.353	-0.0504	0.76	-0.31	-0.0267	0.2	0.947	0.205
TCCCGGAGGACACGAAGGTCAGAGCTTTCCAGAG	1.21	1.09	0.214	0.838	-1.26	1.81	0.359	1.33	1.5	1.41	0.961	0.734	-0.541	-1.41	1.3	1.73	0.166	1.95	-0.433	3.44
TCAGACAGGTGTAGGTAACTCAGGTACGCAGTCG	0.401	1.02	0.205	0.34	-0.0818	0.643	0.472	1.78	3.54	2.76	2.33	0.315	0.327	-0.523	0.265	0.373	0.461	0.495	0.784	0.406
TCTAGTTGGTCAAAGGTCGCACACTCGAAATGCG	2.96	2.82	0.642	2.92	0.553	5.33	10.3	9.2	10.5	10.8	3.09	5.25	1.76	1.51	4.25	3.78	0.71	5.01	1.36	3.29
ACTATTAGTTGTCTTAGGGCAACCGATACGACGC	0.119	0.0228	0.27	0.0317	0.936	-0.245	0.651	0.232	0.276	0.044	0.0563	0.447	1.35	1.18	0.545	-0.171	0.0491	-0.0308	0.604	0.618
TCTAGTTGTTCAAAGGTCACACACTCGAAATGCG	5.39	5.85	4.39	5.41	1.92	5.76	7.52	7.68	6.77	8.74	2.71	4.64	1.27	1.68	4.16	5.49	1.93	5.89	4.19	5
